Whole data set: some 81,000 sequences, median “one-hybrid fitness for binding NBS DNA” near -0.1, cut for the highest 2% near 0.36. Only a selection was taken, and the highest values are over-represented in it overall.
B1: Caulobacter ParB omega fusion; a variant is named by its letters at X, in order, B8GW30 (parent)
chain: MESVVVGEPGMSEGRRGLGRGLSALLGEVDAAPAQAPGEQLGGSREAPIEILQRNPDQPRRTFREEDLEDLSNSIREKGVLQPILVRPSPDTAGEYQIVAGERAWRAAQRAGLKTVPIMVRELDDLAVLEIGIIENVQRADLNVLEEALSYKVLMEKFERTQENIAQTIGKSXSHVANXMRLLXLPDEVQSYLVSGELTAXHARAIAAAADPVALAKQIIEGGLSVRETEALARKAPNLSAGKSKGGRPPRVKDTDTQALESDLSSVLGLDVSIDHRGSTGTLTITYATLEQLDDLCNRLTRGI

Variants of: B1
Assay: one-hybrid fitness for binding NBS DNA (the Noc-binding site; scaled: cognate 1, non-cognate 0); higher = stronger binding
Conditions: with NBS DNA site
Method in brief: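 Fitness here means the log change in variant-to-wild-type read ratio between plasmids sequenced before and after selection. That scale was set so cognate equals 1 and non-cognate equals 0. The selection was a bacterial one-hybrid screen of Caulobacter ParB libraries, four specificity codons randomised, in E. coli USO carrying a HIS3 reporter with the site 19 bp from the promoter, grown 48 hours at 37°C on M9-minus-histidine with 0.1 mM IPTG and 5 mM 3-AT.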

CYIS and NMYI cannot be ordered by “one-hybrid fitness for binding NBS DNA” value: at most 0.2 for the first, at most 0.2 for the second.

PGKG and REGE cannot be ordered by “one-hybrid fitness for binding NBS DNA” value: at most 0.2 for the first, at most 0.2 for the second.

SGQC and TFKE cannot be ordered by “one-hybrid fitness for binding NBS DNA” value: at most 0.2 for the first, at most 0.2 for the second.

GTES and WLDV cannot be ordered by “one-hybrid fitness for binding NBS DNA” value: at most 0.2 for the first, at most 0.2 for the second.

QYEV and CNVT cannot be ordered by “one-hybrid fitness for binding NBS DNA” value: at most 0.2 for the first, at most 0.2 for the second.

ADWS and MSTF cannot be ordered by “one-hybrid fitness for binding NBS DNA” value: at most 0.2 for the first, at most 0.2 for the second.

Compared with QTYH, QTRH is higher in “one-hybrid fitness for binding NBS DNA” value: 0.271 for the first, 0.695 for the second.

Going from VRKE to VRRT, the “one-hybrid fitness for binding NBS DNA” value rises from at most 0.2 to 0.432.

Going from VCRT to VRNT, the “one-hybrid fitness for binding NBS DNA” value rises from at most 0.2 to 0.374.

VRDT and VRVT cannot be ordered by “one-hybrid fitness for binding NBS DNA” value: at most 0.2 for the first, at most 0.2 for the second.

Compared with VRYT, VRKT is higher in “one-hybrid fitness for binding NBS DNA” value: 0.225 for the first, 0.393 for the second.

VCNT and VCKT cannot be ordered by “one-hybrid fitness for binding NBS DNA” value: at most 0.2 for the first, at most 0.2 for the second.

FQNR and ARIY cannot be ordered by “one-hybrid fitness for binding NBS DNA” value: at most 0.2 for the first, at most 0.2 for the second.

LLCL and RNHT cannot be ordered by “one-hybrid fitness for binding NBS DNA” value: at most 0.2 for the first, at most 0.2 for the second.

First: RTHT
Second: RHHK
The “one-hybrid fitness for binding NBS DNA” value of the first is higher: 0.57 for the first, at most 0.2 for the second.

RIHF and RGHT cannot be ordered by “one-hybrid fitness for binding NBS DNA” value: at most 0.2 for the first, at most 0.2 for the second.

Going from RTHP to RIHT, the “one-hybrid fitness for binding NBS DNA” value rises from at most 0.2 to 0.532.

RIHY and RTHN cannot be ordered by “one-hybrid fitness for binding NBS DNA” value: at most 0.2 for the first, at most 0.2 for the second.

Going from RSHT to RHHT, the “one-hybrid fitness for binding NBS DNA” value rises from 0.402 to 0.419.

TCRD and THRD cannot be ordered by “one-hybrid fitness for binding NBS DNA” value: at most 0.2 for the first, at most 0.2 for the second.

YERR and FARS cannot be ordered by “one-hybrid fitness for binding NBS DNA” value: at most 0.2 for the first, at most 0.2 for the second.

YKWR and GHSC cannot be ordered by “one-hybrid fitness for binding NBS DNA” value: at most 0.2 for the first, at most 0.2 for the second.

LSHC and RAHQ cannot be ordered by “one-hybrid fitness for binding NBS DNA” value: at most 0.2 for the first, at most 0.2 for the second.

Going from RAHT to RPHT, the “one-hybrid fitness for binding NBS DNA” value falls from 0.427 to at most 0.2.

Compared with RAHK, RFHT is higher in “one-hybrid fitness for binding NBS DNA” value: at most 0.2 for the first, 0.263 for the second.

Compared with RCHT, RMHP is lower in “one-hybrid fitness for binding NBS DNA” value: 0.538 for the first, at most 0.2 for the second.

First: RMHT
Second: RMHH
The “one-hybrid fitness for binding NBS DNA” value of the first is higher: 0.448 for the first, at most 0.2 for the second.

AGWC and CVAV cannot be ordered by “one-hybrid fitness for binding NBS DNA” value: at most 0.2 for the first, at most 0.2 for the second.

ANSI and SVIN cannot be ordered by “one-hybrid fitness for binding NBS DNA” value: at most 0.2 for the first, at most 0.2 for the second.

CNSM and QFAG cannot be ordered by “one-hybrid fitness for binding NBS DNA” value: at most 0.2 for the first, at most 0.2 for the second.

First: QFYG
Second: QFKR
The “one-hybrid fitness for binding NBS DNA” value of the first is lower: at most 0.2 for the first, 0.595 for the second.

Compared with QFYR, QFFR is higher in “one-hybrid fitness for binding NBS DNA” value: at most 0.2 for the first, 0.439 for the second.

QFDR and QFVR cannot be ordered by “one-hybrid fitness for binding NBS DNA” value: at most 0.2 for the first, at most 0.2 for the second.

Going from QFRR to QFFS, the “one-hybrid fitness for binding NBS DNA” value falls from 0.441 to at most 0.2.

Going from QFFG to QFKH, the “one-hybrid fitness for binding NBS DNA” value falls from 0.554 to at most 0.2.

QFAR and KDMM cannot be ordered by “one-hybrid fitness for binding NBS DNA” value: at most 0.2 for the first, at most 0.2 for the second.

CVAL and PSKH cannot be ordered by “one-hybrid fitness for binding NBS DNA” value: at most 0.2 for the first, at most 0.2 for the second.

NIHC and ILDT cannot be ordered by “one-hybrid fitness for binding NBS DNA” value: at most 0.2 for the first, at most 0.2 for the second.

GHDG and NTKH cannot be ordered by “one-hybrid fitness for binding NBS DNA” value: at most 0.2 for the first, at most 0.2 for the second.

Going from QTKH to QPKD, the “one-hybrid fitness for binding NBS DNA” value falls from 0.744 to at most 0.2.

First: QTVH
Second: QTKD
The “one-hybrid fitness for binding NBS DNA” value of the first is lower: 0.247 for the first, 0.398 for the second.

Going from DTKS to QTVS, the “one-hybrid fitness for binding NBS DNA” value rises from at most 0.2 to 0.406.

Compared with QTVD, QTKS is higher in “one-hybrid fitness for binding NBS DNA” value: at most 0.2 for the first, 0.783 for the second.

NTKS and LKPK cannot be ordered by “one-hybrid fitness for binding NBS DNA” value: at most 0.2 for the first, at most 0.2 for the second.

HFKG and MFQS cannot be ordered by “one-hybrid fitness for binding NBS DNA” value: at most 0.2 for the first, at most 0.2 for the second.

CVRD and CFTS cannot be ordered by “one-hybrid fitness for binding NBS DNA” value: at most 0.2 for the first, at most 0.2 for the second.

THAL and VGWS cannot be ordered by “one-hybrid fitness for binding NBS DNA” value: at most 0.2 for the first, at most 0.2 for the second.

YYSE and CALW cannot be ordered by “one-hybrid fitness for binding NBS DNA” value: at most 0.2 for the first, at most 0.2 for the second.

QTVN and QTVP cannot be ordered by “one-hybrid fitness for binding NBS DNA” value: at most 0.2 for the first, at most 0.2 for the second.

Reference: a collection of fitness landscapes (doi:10.1016/j.celrep.2020.107928)
